D2 PAM-1 = positively modulates the human D2 dopamine receptor allosterically. P14416. HEK293 T-REx D2, calcium flux, EC20 dopamine potentiation. potentiation, % at 10 µM. hit rate 0.34% among 340,000;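 active = potentiation over 3 SD above the plate norm, cut at about 30% in these data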
Target sequence (P14416 whole entry, looked up): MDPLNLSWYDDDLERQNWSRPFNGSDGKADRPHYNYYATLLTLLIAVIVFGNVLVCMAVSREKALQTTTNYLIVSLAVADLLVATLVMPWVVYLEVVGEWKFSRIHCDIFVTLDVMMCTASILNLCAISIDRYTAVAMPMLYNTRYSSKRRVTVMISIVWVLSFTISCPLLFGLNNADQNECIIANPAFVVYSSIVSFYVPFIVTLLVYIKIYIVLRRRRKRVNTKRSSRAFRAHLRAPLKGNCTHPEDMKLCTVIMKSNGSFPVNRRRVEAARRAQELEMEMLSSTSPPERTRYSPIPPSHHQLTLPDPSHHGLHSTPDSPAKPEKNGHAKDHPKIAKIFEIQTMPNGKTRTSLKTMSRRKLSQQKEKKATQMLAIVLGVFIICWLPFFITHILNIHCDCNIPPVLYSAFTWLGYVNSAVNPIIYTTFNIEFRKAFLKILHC
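Tetracycline-induced Hek293 Trex D2 cells, force-coupled to calcium, loaded with no-wash calcium dye. Compound added with 180 s kinetic read for agonism, then EC20 dopamine and a further 180 s read for potentiation.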
D2 antag = antagonists of human D2 dopamine receptor; P14416; HEK293 TREx D2 cells, calcium flux, dopamine EC80; inhibition, % at 10 µM; hit rate 2% among 340,000; in the data active = inhibition above about 30%; inactive = below that, where a call was filed
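Calcium flux kinetic readout in an inducible HEK293 TREx D2 line plated overnight at 30 C. After 180 s compound exposure, an EC80 dopamine challenge follows with another 180 s kinetic read to detect antagonism.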
D2 PAM-2 = potentiates the human D2 dopamine receptor allosterically. AID 624464. potentiation, % (concentration not given with the values). DiscoveRx D2 beta-arrestin cells, luminescence, 90 min; 100% = 57 uM dopamine signal. hit rate 0.23% among 360,000; in the data active = potentiation above about 50%; inconclusive = mostly about 30% to 49%
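PathHunter D2 cells, attached overnight at 37 deg C, received compound in DMSO plus dopamine at EC20 (50 nM final) for 90 min at 37 deg C. Beta-arrestin recruitment was read as luminescence after 1 h with detection reagent at ambient temperature.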
D2 ag-1 = D2 dopamine receptor (human) agonism; HEK293 T-REx D2 cells, calcium flux agonist mode; hit rate 0.53% among 340,000; activation, % at 2 µM; P14416;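 active = activation over 3 SD above normal in the single-dose calcium agonist read, cut at about 30% in these data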
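Tetracycline-induced HEK293 Trex cells with D2 receptor force-coupled to calcium signaling, plated overnight at 30 C and loaded with no-wash calcium dye. Calcium flux read kinetically for 180 s after compound addition; responses flag agonists.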
D2 ag-2 = activates the human D2 dopamine receptor | AID 624465 | activation, % (test concentration not listed) | DiscoveRx PathHunter D2 beta-arrestin, luminescence, 90 min; 100% = 57 uM dopamine signal | P14416 | hit rate 0.084% among 360,000; in the data active = activation above about 40%; inconclusive = between about 15% and that limit
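Agonist mode: compounds alone added to overnight-plated D2 PathHunter cells for 90 min at 37 C, with 57 uM final dopamine (EC100) defining full response. Beta-arrestin recruitment detected by chemiluminescent reagent, read after 1 h at ambient temperature.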
Large screens that a line does not name were inactive; ! = not active in a repeat. This is a sample that favours compounds with a hit; in the whole collection about 2.4% have one here.

Cc1ccc(Cl)c(OCCN2CCc3ccccc3C2)c1	D2 antag 65.9
Cn1cc(S(=O)(=O)c2ccc(Cl)cc2)c(=O)c2cc(F)c(N3CCCC3)cc21	none (no result: D2 antag, D2 PAM-2, D2 ag-2)
Cc1ccccc1OCCCn1c(-c2ccc(Cl)cc2)nc2ccccc2c1=O	none (no result: D2 antag, D2 PAM-2, D2 ag-1, D2 ag-2)
COc1ccc(S(N)(=O)=O)cc1C(=O)NCCCN1CCN(c2ccc(C)cc2)CC1	D2 antag 49
CN(Cc1ccccc1)C(=O)c1ccccc1NC(=O)c1ccco1	D2 antag 31.2
Cc1ccc(Cl)c(OCCCN(C)Cc2ccccc2)c1	D2 antag 63
Cc1ccc(Nc2ccc(N3CCN(C(=O)c4cccc([N+](=O)[O-])c4)CC3)nn2)cc1	none (no result: D2 antag, D2 PAM-2, D2 ag-2)
CCNCc1ccccc1OCc1ccccc1	none
CCCn1c2ccccc2c2cnn(CC(=O)NC3CCCC(C)C3C)c(=O)c21 (stereo not drawn)	D2 antag 35
CS(=O)(=O)N(CC(=O)NCc1ccccc1)C1CCCCC1	D2 antag 37
Cn1c(=O)c2cc(NC(=S)NC3CCCCC3)ccc2n1Cc1ccc(Cl)cc1	none (no result: D2 PAM-1, D2 antag, D2 ag-1)
CCN(Cc1ccccc1)C(=O)c1nc(-c2cccc(F)c2)n2c1CCCCC2	none (no result: D2 antag, D2 PAM-2, D2 ag-2)
Cc1nc2sc(C(c3ccco3)N3CCN(c4ccccc4)CC3)c(O)n2n1 (stereo not drawn)	none
OCCN(CCO)c1nc(N2CCCCC2)c2nc(N(CCO)CCO)nc(N3CCCCC3)c2n1	D2 ag-1 41.9
Cn1c(CN2CCCCC2)nc2cc(NC(=O)c3ccc(Cl)cc3)ccc21	D2 antag 31, D2 ag-1 33!
CSc1ccc(OC2CCCCC2NS(=O)(=O)c2ccccc2)cc1 (stereo not drawn)	none
Cc1cccc(Cn2cc(S(=O)(=O)c3ccc(Cl)cc3)c(=O)c3cc4c(cc32)OCO4)c1	none (no result: D2 antag, D2 PAM-2, D2 ag-2)
CC(=O)NC1CC2CCCC(C1)N2C(=O)Nc1c(C)cccc1C (stereo not drawn)	none (no result: D2 PAM-1, D2 antag, D2 ag-1)
C/C(=N/Nc1ccc(C(=O)O)cc1)c1ccc(O)c(O)c1O	D2 PAM-2 84.7, D2 ag-2 inconclusive
Cc1ccc(/C=C/c2onc(C)c2S(=O)(=O)N2CCC(C(=O)N3CCC(N(C)C(C)C)CC3)CC2)cc1	none (no result: D2 antag, D2 PAM-2, D2 ag-2)
O=C(NC1CCCCC1)c1ccc(CS(=O)(=O)Cc2ccccc2F)o1	D2 antag 44
Cc1cccc(N2CCN(S(=O)(=O)c3ccc(F)c(C(=O)Nc4ccc(C(C)C)cc4)c3)CC2)c1C	none (no result: D2 antag, D2 PAM-2, D2 ag-2)
CC1(C)CC(=O)C2=C(C1)N1C(=C(C#N)C2c2ccc(Cl)cc2)N=C(N)c2ccccc21 (stereo not drawn)	none
CCc1ccc(NC(=O)CSc2nc(=O)n(Cc3ccncc3)c3c2CCC3)cc1	none (no result: D2 antag, D2 PAM-2, D2 ag-2)
O=C(NCc1ccccc1)c1n[nH]nc1-c1ccccc1O	D2 antag 30.8
CC(C)c1ccc(C2c3c(-c4ccccc4O)n[nH]c3C(=O)N2Cc2ccncc2)cc1 (stereo not drawn)	none (no result: D2 antag, D2 PAM-2, D2 ag-2)
O=S(=O)(c1ccc(Br)cc1)c1nnn2c1nc(NCc1ccc3c(c1)OCO3)c1sccc12	none (no result: D2 antag, D2 PAM-2, D2 ag-2)
Cc1ccc(C)c(NC(=O)CN2C(=O)C3(SCC(=O)N3c3ccc(C)c(C)c3)c3ccccc32)c1 (stereo not drawn)	none (no result: D2 antag, D2 PAM-2, D2 ag-2)
COc1ccc(C/C(C)=N/NC(=S)Nc2ccc(C(C)C)cc2)cc1	D2 antag 36
COc1ccccc1OC(=O)C1CC(=O)N(c2ccc(Cl)cc2)C1 (stereo not drawn)	D2 PAM-1 34.4
Nc1c(C(=O)c2ccccc2)sc2nsc(SCCN3CCCC3)c12	D2 ag-1 37.1
Cn1ncc2c(O/N=C(\N)c3ccc(C(C)(C)C)cc3)ncnc21	D2 PAM-2 85.3, D2 ag-2 85.9
Cc1noc2ncnc(N3CCCC(C(=O)Nc4cc(F)ccc4F)C3)c12 (stereo not drawn)	none (no result: D2 antag, D2 PAM-2, D2 ag-2)
COc1ccc(-c2cc(=O)c3cc(C)ccc3[nH]2)cc1	none
CCCNC(=O)C(Cc1ccc(Cl)cc1)NC(=O)c1ccc(-c2ccccc2)cc1 (stereo not drawn)	none
CCOc1ccccc1N1CCN(CC(O)COC2CCCc3ccccc32)CC1 (stereo not drawn)	D2 antag 78
COC(=O)c1[nH]c2cc(C)ccc2c1NC(=O)CN1CCN(c2ccccc2OC)CC1	D2 antag 70
CC(NC(=O)CCl)c1ccccc1Br (stereo not drawn)	none
O=C(C#Cc1ccccc1)Nc1ccc(F)cc1	D2 antag 47
CCN(C(=O)Cn1ncc2c(=O)oc3ccc(C)cc3c21)c1cc(OC)ccc1OC	none (no result: D2 antag, D2 PAM-2, D2 ag-2)
CCOC(=O)c1ccc(NC(=O)CCc2c(C)nc3nc[nH]n3c2=O)cc1	none (no result: D2 antag, D2 PAM-2, D2 ag-2)
O=C(N/N=C/c1ccccc1O)C1CC(=O)N(c2ccc(Cl)cc2)C1 (stereo not drawn)	D2 antag 35
O=C(C1=C(Nc2ccccc2)c2ccccc2S(=O)(=O)N1)c1ccccc1	D2 antag 39.7
COCCSc1ccccc1C(=O)Nc1ccc(Cl)cc1	D2 antag 58
NC(=O)CC(NC(=O)c1ccccc1)c1ccc(NCC2CC2)c([N+](=O)[O-])c1 (stereo not drawn)	none
COc1cc(/C=N/Nc2cc(C)nc(NS(=O)(=O)c3ccc(C)cc3)n2)ccc1O	none
O=S(=O)(c1ccc(Cl)cc1)n1cccn1	D2 antag 40
CC(=O)c1c(OCC(=O)O)ccc2c(C)cc(=O)oc12	D2 antag 46.8
Cc1cc(C)n2nc(C(=O)OCC(=O)Nc3ccc(Cl)cc3)nc2n1	none (no result: D2 PAM-1, D2 antag, D2 ag-1)
CCC(CC)C(=O)Nc1c(C(=O)N2CCN(c3ccccc3F)CC2)oc2ccccc12	none (no result: D2 antag, D2 PAM-2, D2 ag-2)
C=C1CC(C)OC(c2ccccc2OCC(O)CN2CCCCC2)C1 (stereo not drawn)	D2 antag 65
CSc1c(CC(=O)Nc2ccccc2Cl)n(Cc2ccccc2)c2ccccc12	none
CCCNC(=O)COc1ncnc2sccc12	D2 antag 33
COc1ccc(C(=O)NC2CCN(S(=O)(=O)c3ccccc3F)CC2)cc1	D2 antag 33
CCc1ccc(NC(=O)c2ccc3c(=O)n4c(nc3c2)CCCCC4)cc1	none
CCN(CC)S(=O)(=O)c1ccc(C(=O)OCn2nnc3ccccc3c2=O)cc1	D2 PAM-1 75
CCN(CC(=O)Nc1ccccc1C(F)(F)F)C(=O)c1ccc2c(=O)n3c(nc2c1)CCC3	none
O=C(CSc1ncnc2nc[nH]c12)c1ccc([N+](=O)[O-])cc1	D2 PAM-2 56
CCn1nnc2cc(C(=O)Nc3ccc(Cl)cc3C)ccc21	none (no result: D2 antag, D2 PAM-2, D2 ag-1, D2 ag-2)
CC(=O)C(C)Oc1ncn(-c2ccccc2)n1 (stereo not drawn)	D2 antag 33.4
COc1ccc(CN2CCC(N(CCc3ccccc3)Cc3ccccc3)CC2)c(OC)c1	D2 antag 34.9
Cc1oc(-c2ccccc2)nc1CSc1nc2c(c(=O)[nH]1)CCC2	D2 antag 35
CCOc1ccc(NC(=O)c2ccc3c(c2)OCCO3)cc1S(=O)(=O)N(CC)CC	D2 antag 32
COc1ccc2c(c1)C1=NN(/C(C)=C/C(C)=O)C(c3ccc(F)cc3)C1CC2 (stereo not drawn)	D2 PAM-2 51.4
COc1ccc(/C(N)=N/OC(=O)c2ccc3c(c2)OCO3)cc1OC	D2 PAM-2 84.3
CCCCN1C(=O)/C(=C/C=C2\Oc3ccccc3N2CC)SC1=S	D2 ag-1 61.1
Cc1ccccc1NC(=O)NCCCN1CCN(C)CC1	none
